Source: the OligoGym collection

What follows are sequences tested against STARD3 (assay: pooled miR-30 sensor sort-seq; sequence = guide strand). Settings: shRNA.

Compared with TTCCACTCGCTGCAGGATCTGG, TTAAGAATCCAGACAAAGGTGC is higher in sensor-assay potency score (higher = more potent): -1.17 for the first, -0.169 for the second.

First: TTCAGGATAAACGTCTTGCCGT
Second: TGTGTTGGTATTCAGTTCGATG
The sensor-assay potency score (higher = more potent) of the first is higher: -0.566 for the first, -1.58 for the second.

These sequences were tested against STAT5B in the same assay as above. Settings: shRNA.

First: TTAACACTTCCATCACACCGTC
Second: TTAGCAGTAGCAGACTCGCAGG
The sensor-assay potency score (higher = more potent) of the first is higher: -0.414 for the first, -0.797 for the second.

Compared with TTGTTCAAGATCTCGCCACTGT, TTCTCAATGATGAACGTGCTGG is lower in sensor-assay potency score (higher = more potent): 0.132 for the first, -0.64 for the second.

Compared with TTTAGCAGTAGCAGACTCGCAG, TATACTTCATCTTTTGGCCGAT is lower in sensor-assay potency score (higher = more potent): 0.175 for the first, -0.0426 for the second.

Compared with TTGGCTTCTCGGACCAACCTCT, TAACACTTCCATCACACCGTCA is higher in sensor-assay potency score (higher = more potent): -0.339 for the first, -0.288 for the second.

Going from TTTAACACTTCCATCACACCGT to TTCTGAGTCACTGAATCTCAGG, the sensor-assay potency score (higher = more potent) falls from 0.122 to -1.25.

Going from TAACTCATTCTCTGTGTCCTGC to TTGACTTGAAAAACCAGCTCAT, the sensor-assay potency score (higher = more potent) falls from 0.72 to 0.235.
